What follows are molecules tested against Glucocorticoid receptor (Homo sapiens) (UniProt P04150) (assay: GR-GFP Redistribution (AID 450;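 active = compounds whose dose series gives a full or clear partial fitted curve of increased nuclear translocation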)). Conditions: U2OS GR-GFP nuclear translocation, laser cytometry, 2 h.
Potency is read from the fitted curve at half-maximal effect.

Chain of Glucocorticoid receptor (Homo sapiens) (P04150 whole entry, looked up, the tested form may be a part): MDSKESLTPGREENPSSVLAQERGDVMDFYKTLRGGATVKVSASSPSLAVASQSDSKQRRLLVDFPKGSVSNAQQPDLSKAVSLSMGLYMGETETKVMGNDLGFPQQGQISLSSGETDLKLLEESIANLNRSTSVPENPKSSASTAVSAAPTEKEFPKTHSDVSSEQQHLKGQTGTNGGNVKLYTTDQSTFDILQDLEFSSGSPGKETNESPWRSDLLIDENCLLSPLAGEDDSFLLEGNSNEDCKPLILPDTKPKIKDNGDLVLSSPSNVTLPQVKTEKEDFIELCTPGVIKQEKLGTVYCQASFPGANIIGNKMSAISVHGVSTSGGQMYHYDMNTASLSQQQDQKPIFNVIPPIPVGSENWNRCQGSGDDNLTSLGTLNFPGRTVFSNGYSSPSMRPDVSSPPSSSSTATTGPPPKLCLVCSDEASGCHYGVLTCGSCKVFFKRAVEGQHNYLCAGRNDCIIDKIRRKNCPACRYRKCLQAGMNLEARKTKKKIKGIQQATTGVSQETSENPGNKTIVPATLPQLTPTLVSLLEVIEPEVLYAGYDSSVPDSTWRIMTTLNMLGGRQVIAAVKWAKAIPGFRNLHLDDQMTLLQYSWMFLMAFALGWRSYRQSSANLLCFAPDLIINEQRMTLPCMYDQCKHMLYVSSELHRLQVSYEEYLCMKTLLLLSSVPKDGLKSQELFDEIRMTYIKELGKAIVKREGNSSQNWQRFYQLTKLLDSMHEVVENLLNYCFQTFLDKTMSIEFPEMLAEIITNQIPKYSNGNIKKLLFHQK

Potency, inactive:
Cc1noc(C)c1-c1nc(Nc2ccc(F)cc2)c2ccccc2n1 > 46 µM
Cc1nc2cnc(N(C)C)nc2n(-c2ccccc2)c1=O > 46 µM
COc1cccc(Nc2ncc3nc(-c4ccccc4)c(=O)n(C)c3n2)c1 > 9.22 µM
Cn1cc(-c2nc3cnc(N4CCOCC4)nc3n(CCC#N)c2=O)c2ccccc21 > 9.22 µM
CCNc1ncc2nc(-c3ccccc3)c(=O)n(C)c2n1 > 9.22 µM
COc1ccc(-c2nc3cnc(Nc4cccc(OC)c4)nc3n(Cc3cccs3)c2=O)cc1 > 9.22 µM
COCCn1c(=O)c(-c2cccs2)nc2cnc(N3CCOCC3)nc21 > 9.22 µM
O=c1c(-c2ccccc2)nc2cncnc2n1-c1ccccc1 > 9.22 µM
c1csc(CNc2ccnc(-c3ccc4c(c3)OCO4)n2)c1 > 46 µM
O=c1c(-c2cccs2)nc2cnc(N3CCOCC3)nc2n1CCc1ccccc1 > 9.22 µM
COC(=O)C1=C(C)NC(C)=C(C(=O)OCCSc2ccccc2)[C@@H]1C > 46 µM
COc1ccccc1-c1ccc2ncnc(N(C)Cc3ccco3)c2c1 > 46 µM
Cn1c(=O)c(-c2ccccc2)nc2cnc(Nc3ccccc3)nc21 > 9.22 µM
COc1cccc(Cn2c(=O)c(-c3ccc(Cl)cc3)nc3cnc(N4CCNCC4)nc32)c1 > 9.22 µM

The molecules below were run against Glucocorticoid receptor (Homo sapiens) (UniProt P04150) (assay: GR-EFC Redistribution (AID 451)). Conditions: CHO-K1 GR-EFC translocation, beta-gal luminescence, 2 h.
Outline: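 CHO-K1 cells expressing nuclear EA and GR-ED fragments of b-gal; compounds titrated up to 46 uM final, 2 h at 37 C. GR nuclear translocation read as complemented b-gal luminescence after 1 h RT detection.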

Potency, inactive:
COc1ccc(C(=O)N2CCC3(CCN(Cc4cc(C(F)(F)F)cc(C(F)(F)F)c4)CC3)CC2)cc1 > 46 µM
COc1ccc(CNc2ccnc(-c3cccc(C#N)c3)n2)c(OC)c1 > 46 µM
O=c1c(-c2cc(F)cc(F)c2)nc2cnc(N3CCOCC3)nc2n1-c1ccccc1 > 46 µM
c1ccc(CNc2ccnc(-c3ccc4c(c3)OCO4)n2)cc1 > 46 µM
COc1cccc(-c2nc(NCc3ccc(OC)cc3OC)c3ccccc3n2)c1 > 46 µM
COc1ccc(C(=O)N2CCC[C@@]3(CCN(Cc4cc(C(F)(F)F)cc(C(F)(F)F)c4)C3)C2)cc1 > 46 µM
COc1ccc(CNc2nc(-c3ccc4c(c3)OCO4)nc3ccccc23)c(OC)c1 > 46 µM
COc1ccc(-n2c(=O)c(-c3cccs3)nc3cnc(Nc4cccc(OC)c4)nc32)cc1 > 46 µM
COc1cccc(Cn2c(=O)c(-c3ccc(Cl)cc3)nc3cnc(OC)nc32)c1 > 46 µM
COc1ccccc1CNc1nc(-c2cccnc2)nc2ccccc12 > 46 µM
c1ccc(CNc2nc(-c3ccc4c(c3)OCO4)nc3ccccc23)cc1 > 46 µM
CN(C)c1ncc2nc(-c3cccs3)c(=O)n(C3CC3)c2n1 > 46 µM
CN(C)c1ncnc2ccc(-c3ccccc3C(F)(F)F)cc12 > 46 µM
CN(C)c1ncc2nc(-c3cccs3)c(=O)n(-c3ccccc3)c2n1 > 46 µM
COc1cccc(Cn2c(=O)c(-c3cccs3)nc3cnc(Nc4cccc(OC)c4)nc32)c1 > 46 µM
O=C(c1csnn1)N1CCC2(CC1)CN(c1cccc(-c3ccccc3)c1)C2 > 46 µM
COc1ccc(C(=O)N2CCC3(CCCN(Cc4cc(C(F)(F)F)cc(C(F)(F)F)c4)C3)CC2)cc1 > 46 µM
N#CCCn1c(=O)c(-c2ccc(Cl)cc2)nc2cnc(Nc3ccccc3)nc21 > 46 µM
O=c1c(-c2ccc(F)cc2)nc2cnc(Nc3ccccc3)nc2n1Cc1cccs1 > 46 µM
COc1cccc(-c2nccc(NCc3cccs3)n2)c1 > 46 µM
Cc1c(CC(C)(C)C(=O)O)n(Cc2ccc(Cl)cc2)c2ccc(F)cc12 > 46 µM
Cc1noc(C)c1-c1nc(Nc2ccc(F)cc2)c2ccccc2n1 > 46 µM
Cc1nc2cnc(N(C)C)nc2n(-c2ccccc2)c1=O > 46 µM
COc1cccc(Nc2ncc3nc(-c4ccccc4)c(=O)n(C)c3n2)c1 > 46 µM
Cn1cc(-c2nc3cnc(N4CCOCC4)nc3n(CCC#N)c2=O)c2ccccc21 > 46 µM

Source: PubChem BioAssay (NCATS)
